High-throughput results (PubChem)
An excerpt weighted towards active compounds, which were near 3.7% of everything screened.
TMEM16A act – activates or potentiates the mouse TMEM16A chloride channel | Q8BHY3 | HEK293 TMEM16A/YFP-H148Q/I152L, iodide quench fluorescence; hits give low values | B-score at 10 µM | 340,000 compounds, 0.3% hits | AID 623877;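 active means fluorescence-ratio B-score plate-corrected deviation score at least 3 library SD below zero, with starting fluorescence score within 5 deviations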;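 further: channel opened by trigger with iodide after compound preincubation; score built on the fluorescence ratio of max minus min over baseline; more negative score means more quench and so TMEM16A activation or potentiation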
GPR7 antag – blocks human GPR7 receptor signaling. P48145. GPR7-expressing cells, fluorescence antagonist assay. inhibition, % at 4.4 µM. 290,000 compounds, 1.1% hits; in the data active means inhibition above about 16%, passing the limit was not always enough;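 further: cells stimulated with the agonist NPW; 0% = agonist with vehicle and 100% = vehicle without agonist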
CHT PAM – allosterically activates the human high affinity choline transporter | Q9GZV3 | CHT-expressing cells, membrane potential dye, choline EC20; hits give high values; LV-AA mutant CHT in HEK293 cells | B-score at 10 µM | AID 488977 | 310,000 compounds, 0.49% hits;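 active means initial fluorescence not abnormally high and integrated response B-score, plate-corrected, over 3 SD above library mean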
Target sequence (Q9GZV3 whole entry, looked up): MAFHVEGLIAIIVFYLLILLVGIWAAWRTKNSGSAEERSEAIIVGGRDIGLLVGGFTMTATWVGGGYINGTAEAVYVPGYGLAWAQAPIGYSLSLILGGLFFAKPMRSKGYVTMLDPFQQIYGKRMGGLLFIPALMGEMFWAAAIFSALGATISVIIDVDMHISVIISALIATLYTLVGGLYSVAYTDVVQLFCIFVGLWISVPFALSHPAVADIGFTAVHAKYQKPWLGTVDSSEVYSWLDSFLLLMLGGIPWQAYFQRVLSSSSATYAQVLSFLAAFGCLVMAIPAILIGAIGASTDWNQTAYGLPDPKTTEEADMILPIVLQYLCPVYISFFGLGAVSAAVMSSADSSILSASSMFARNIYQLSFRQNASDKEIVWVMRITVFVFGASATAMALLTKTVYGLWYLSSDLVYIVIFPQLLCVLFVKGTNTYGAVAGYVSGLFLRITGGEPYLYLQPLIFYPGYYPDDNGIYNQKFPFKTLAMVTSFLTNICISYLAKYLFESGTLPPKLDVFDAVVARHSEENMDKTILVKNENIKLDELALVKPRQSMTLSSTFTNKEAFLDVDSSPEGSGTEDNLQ
TMEM16A inh – blocks the mouse calcium-activated chloride channel TMEM16A | HEK293 TMEM16A/YFP iodide influx fluorescence, ionomycin | 310,000 compounds, 1.2% hits | AID 588511 | normalized B-score (activity score, 25-100; higher = stronger inhibition) at 10 µM | Q8BHY3;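 active means ratio plate-corrected score three or more library SD toward inhibition, starting fluorescence score within five deviations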;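 further: score derived from kinetic fluorescence span divided by baseline fluorescence per well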
Kir21 block – Kir2.1 (mouse) channel inhibition. HEK293-Kir2.1, FluxOR thallium flux fluorescence; hits give low values. B-score at 10 µM. 310,000 compounds, 0.85% hits. AID 1672;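 active means fluorescence ratio B-score at or below minus 3 SD of library scores, with starting-brightness B-score within 2 SD, cut at about -4.2 in these data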;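 further: channel flux triggered by added potassium and thallium sulfate stimulus; B-score of peak minus minimum fluorescence over baseline after thallium stimulus; more negative B-score means stronger Kir2.1 block with less thallium influx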
CHT block – human CHT choline transport inhibition | Q9GZV3 | CHT-expressing cells, membrane potential dye, choline response; hits give low values | B-score at 10 µM | 310,000 compounds, 0.86% hits | AID 488975;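 active means B-score over 3 SD under the library average, and starting fluorescence ratio not unusually high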;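 further: choline stimulus applied at its EC90 after an EC20 pre-addition; B-score computed on integrated fluorescence ratio after choline addition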
TMEM16A reconf – reconfirmed blocker of mouse TMEM16A calcium-activated chloride channel. shares compounds with TMEM16A inh. HEK293 TMEM16A/YFP-H148Q, iodide quench fluorescence; ionomycin added to raise cell calcium. inhibition, % at 10 µM. 2,300 compounds, 39% hits;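 active means mean duplicate percent inhibition, scaled so buffer wells are 0 and the reference blocker 100, over three buffer SD above buffer mean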
TMEM16A Ca cntr – alters calcium mobilization in TMEM16A HEK293 cells, counter-screen | shares compounds with TMEM16A inh | TMEM16A/YFP HEK293, Fluo4 calcium mobilization | calcium response (% of ionomycin), % at 10 µM | 2,300 compounds, 2% hits;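 active means duplicate-averaged calcium signal over 20% of the ionomycin maximum, relative to buffer baseline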;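 further: each well's signal is peak minus trough fluorescence divided by its pre-addition baseline; 0% = buffer wells and 100% = ionomycin wells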
YFP-HEK293 quench – acts in parental YFP-HEK293 cells lacking TMEM16A, counter-screen. 2,300 tested, under 10 active. shares compounds with TMEM16A inh. AID 652233. iodide YFP quench, ionomycin. YFP ratio F(max-min)/F0 at 10 µM;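 active means yellow fluorescent protein signal ratio exceeding the buffer control mean by over 5 SD of those controls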;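 further: ratio is mean of duplicate wells from kinetic YFP trace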
ClC-1 rat inh – blocks the rat ClC-1 voltage-dependent chloride channel. 2,300 tested, under 10 active. ratio percent, % at 10 µM. shares compounds with TMEM16A inh. CHO ClC-1-YFP, iodide influx fluorescence quench; iodide control reads 0, buffer control 100;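 active means duplicate-mean ratio percent above the mean of iodide-only control wells, which defines zero, plus 5 of their SD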;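 further: higher percent means stronger block of ClC-1 iodide influx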
Starred values were filed as active, the others as inactive; i = inactive; x = not tested or not shown.

SMILES	TMEM16A act	GPR7 antag	CHT PAM	TMEM16A inh	Kir21 block	CHT block	TMEM16A reconf	TMEM16A Ca cntr	YFP-HEK293 quench	ClC-1 rat inh
COc1ccc(CC(=O)NC(=S)Nc2cccc(CO)c2)cc1	i	x	i	i	0.04	i	x	x	x	x
COc1cc2c3c(n(C)c(=O)c2cc1OC)-c1cc2c(cc1C3=O)OCO2	i	x	x	x	x	x	x	x	x	x
Cc1[nH]nc(-c2ccc(O)cc2O)c1Oc1ccccc1	i	-7	i	100*	-0.91	i	24%*	i	-1.1	-20
Cc1ccc(OCC(=O)Nc2ccncc2)c(C)c1	i	20	i	25*	0.95	i	i	i	-1.3	-10
COc1ccc(-c2c3c(nc4sc5c(Cl)nc(C)nc5c24)CCC3)cc1	i	-7	i	100*	-0.32	i	i	i	-1.2	-7
O=S(=O)(Nc1ccccc1N1CCOCC1)c1ccc(Cl)cc1	i	x	x	x	x	x	x	x	x	x
CCC(Sc1ccc2nnc(-c3ccc(OC)c(OC)c3)n2n1)C(=O)O (stereo unspecified)	i	-8	i	100*	-0.09	i	i	i	-0.79	-6
C=CCn1c(=O)c2c(nc3n2CC(C)CN3CCc2ccccc2)n(C)c1=O (stereo unspecified)	i	-5	i	i	0.25	i	x	x	x	x
CCOC(=O)N1CCN(Cc2nc(N)nc(Nc3ccc(Oc4ccccc4)cc3)n2)CC1	i	-2	i	25*	x	i	17%*	i	-1.1	-5
CCC(C)Oc1nc(C)cc(C)c1S(=O)(=O)c1ccccc1C (stereo unspecified)	i	-5	i	100*	-0.25	i	i	i	-0.62	-13
O=S(=O)(NNc1ncc(C(F)(F)F)cc1Cl)c1ccccc1	i	x	x	x	x	x	x	x	x	x
Cc1ccc(C(=O)OCC(=O)NC2CC2)cc1S(=O)(=O)N1CCOCC1	i	x	x	x	x	x	x	x	x	x
COc1ccc(C(=O)COC(=O)c2ccccc2NS(=O)(=O)c2ccc(O)c([N+](=O)[O-])c2)cc1	i	-6	i	25*	-0.96	i	30%*	i	-0.86	-10
Cc1c(C(=O)Nc2ccc(OC(F)(F)F)cc2)sc2nc3n(c(=O)c12)CCC3	i	3	i	i	0.19	i	x	x	x	x
COC(=O)[C@H](CC(C)C)NC(=O)NC1CCCCC1C (stereo partly specified)	i	7	i	25*	-0.53	i	i	i	-1	-10
O=C(NN1CCCCCC1)c1ccccc1F	i	x	x	x	x	x	x	x	x	x
CCC(O)C1CCN(C(=O)c2cc(COc3ccc4ncccc4c3)on2)CC1 (stereo unspecified)	i	13	i	100*	-0.3	i	i	i	-1.1	-20
NC(=O)c1ccc(C2SCC(=O)N2CCc2ccccc2)cc1 (stereo unspecified)	i	x	x	x	x	x	x	x	x	x
Cc1cc(C)c2nc(SC(C)C#N)cc(C)c2c1 (stereo unspecified)	i	-22	i	100*	0.95	i	i	i	-1.1	0
COc1cccc(C2(C)NC(=O)N(CC(=O)c3cc(C)n(C4CC4)c3C)C2=O)c1 (stereo unspecified)	i	x	x	x	x	x	x	x	x	x
